Measured values reported in ChEMBL document CHEMBL3988442, “University of Dundee, Small-Polar-MMV Screening Library” (2021).
The campaign covered roughly 48,000 compounds. About 13,000 (27%) showed an effect of 50% or more. The list shows a part of the results.

System: Wolbachia pipientis
Assay: Anti-Wolbachia Cell-Based Screen
Type: functional
Set-up: scale not given: in the data most compounds retested in dose-response had high values
Conditions: 5 µM

Row | Structure (SMILES) | Percent Effect [%]
1 | CCC[C@@H]1CN(C(=O)c2ccccc2-c2ncc[nH]2)C[C@H]1N(C)C | 29.83
2 | O=C(Cc1cccc(F)c1)NCCCNC(=O)c1cccc(O)c1 | 95
3 | CCC(=O)N1CCC(Cc2nccnc2Nc2ccccn2)CC1 | 7.091
4 | CCOc1ccccc1CNC(=O)NCC(c1cnn(C)c1)N(C)C (configuration not stated) | -20.46
5 | CO[C@H]1CCN(Cc2ccoc2)C[C@@H]1Cc1ccccc1.O=C(O)C(F)(F)F | 68.19
6 | O=C(CN1CCN(CCO)CC1)NCc1ccc(Cl)s1 | -5.807
7 | Cc1cc(N2C[C@H](NC(=O)C3(C#N)CCOCC3)[C@@H](C(C)C)C2)ccn1 | 95.25
8 | CCC[C@@H]1CN(Cc2ccc3c(c2)OCCO3)C[C@H]1C(=O)O | -6.164
9 | Cc1ccc2cc(C3(O)CCN(C)CC3)ccc2n1 | -2.467
10 | Fc1cccc(N2CCc3ncnc(N4CCOCC4)c3CC2)c1 | 24.23
11 | CCCc1cc(C(=O)NCCCC(=O)N2Cc3ccccc3C2)[nH]n1 | -1.2
12 | CC(C)c1ccc(-c2nonc2N)cc1 | 135.4
13 | CN(C)C(=O)CN1C[C@@H]2CC[C@H](C1)N(C/C=C/c1ccc(F)cc1)C2 | 0.7109
14 | CO[C@@H]1CCN(Cc2ccoc2)C[C@@H]1Cc1ccccc1.O=C(O)C(F)(F)F | 89.22
15 | O=C1N(Cc2ccc(F)c(F)c2)CCCC12CCN(C1CCCCC1)C2 (configuration not stated) | -2.682
16 | Cc1cc(CN(C)C(=O)NC(C)Cc2ccc(O)cc2)no1 (configuration not stated) | 12.34
17 | CN1C(=O)CCC12CCN(S(=O)(=O)c1ccccc1)CC2 | -37.9
18 | COCCCc1nc(-c2ccc(S(=O)(=O)N3CCCC3)cc2)cs1 | 23.72
19 | CCCNCc1cn(Cc2ccccc2)nc1-c1cccnc1.Cl | -0.3485
20 | COCCN1CC[C@@H]2OC[C@H](C(=O)N(C)Cc3ccccn3)C[C@@H]2C1 | 115.4
21 | COc1c(C(=O)N2CCC(CSc3ccccc3)C2)c(C)nn1C (configuration not stated) | 13.6
22 | c1cnc(Nc2cc(CCC3CCNCC3)ccn2)cn1 | 61.48

Row | Structure (SMILES) | Percent Effect [%]
23 | CCC(C)N(Cc1ccsc1)C(=O)c1ccc2[nH]nnc2c1 (configuration not stated) | 109
24 | CC(C)(C)c1nc(CN2CCCC2CCc2ccccc2)no1 (configuration not stated) | 0.152
25 | Cc1noc(C)c1CCCNC(=O)C1CCN(C(=O)C2CC2)CC1 | 11.33
26 | Cc1cc(C)nc(CCNc2nccc(CCC(F)(F)F)n2)n1 | -9.076
27 | CS(=O)(=O)N1CCCC(C(=O)Nc2cnn(Cc3ccc(F)cc3)c2)C1 (configuration not stated) | 99.84
28 | CCN(CCO)C(=O)Nc1ccc(OCCOC)nc1 | 0.2723
29 | c1cncc(-c2noc(CNC3CCCN(c4cccnn4)C3)n2)c1 (configuration not stated) | -17.88
30 | CCOc1cc(/C=C/c2ncc(C(=O)O)s2)cc(Cl)c1OC | 3.266
31 | CC(C)Oc1ccc(C(=O)Cn2cnnc2[S+](C)[O-])cc1 (configuration not stated) | 6.636
32 | Cn1ccnc1CN1CCOC(C)(C(=O)N2CCOCC2)C1 (configuration not stated) | 108.3
33 | CCOc1ccc(Cl)c(C(=O)N2CCN(C(=O)c3ccoc3C)CC2)n1 | -0.3279
34 | CN(C)C(=O)CCNC(=O)c1cnc(-c2ccccc2)nc1 | -4.598
35 | CCNC(=O)O[C@H]1COCCN(c2nc3ccccc3s2)C1 | 2.544
36 | Cc1noc(C(C)Nc2ccc3oc(C)nc3c2)n1 (configuration not stated) | 8.533
37 | O=C(O)C1(Cc2ccc(Cl)cc2)CCN(c2ncccc2F)CC1 | 4.468
38 | CCc1c(C(=O)O)nnn1-c1ccc(C)cc1C | 82.86
39 | CCCN(C(=O)c1cnns1)C1CCCN(Cc2ccccc2)C1 (configuration not stated) | 20.84
40 | O=C(CCCc1nc2ccccc2[nH]1)N1CCCC1c1ccccn1 (configuration not stated) | -11.11
41 | c1ncn(Cc2nnc(C3CCN(C4CCOCC4)CC3)n2C2CC2)n1 | -14.43
42 | COc1ccc(CNC(=O)NCCc2csc(C)n2)cn1 | 78.6
43 | Cc1cnc(CN2CCCC(c3nc4ccccc4n3C(C)C)C2)o1 (configuration not stated) | -8.983
44 | Cc1cc(NC(=O)CNCc2csc(-c3ncccn3)n2)ccc1Cl | 12.11

Row | Structure (SMILES) | Percent Effect [%]
45 | Cc1cnn(CC2CN(CC(=O)N(C)Cc3ccsc3)CCO2)c1 (configuration not stated) | 117
46 | Cc1cc(O)cc(=O)n1CCCC(=O)Nc1n[nH]c2cccc(F)c12 | 106.9
47 | CS(=O)(=O)c1ccc(NC(=O)N2CCc3sccc3C2)cn1 | 17.51
48 | COCCN1CCN(Cc2ccc(C(C)=O)cc2)[C@H]2CS(=O)(=O)C[C@H]21 | -2.157
49 | FC(F)(F)c1ccc(-c2n[nH]c3c2CN(CC2CCOC2)CC3)cc1 (configuration not stated) | 2.824
50 | CCOCCCNC(=O)c1cc(C(C)C)nc(N2CCCCCC2)n1 | 4.863
51 | CCSc1ccc(C(=O)N2CC[C@](O)(CC)[C@H](O)C2)s1 | 107.9
52 | CCOc1ccc(CCCC(=O)N2CCC(c3nnn[nH]3)CC2)cc1C | 92.44
53 | COCCN1CCC2(CC1)CC(NCc1cncn1C)c1ccccc12.O=C(O)C(F)(F)F.O=C(O)C(F)(F)F (configuration not stated) | -4.638
54 | CC(C(=O)N1CCN(c2ncccn2)CC1)n1cncn1 (configuration not stated) | 114.6
55 | Cc1noc(C)c1CNC(=O)N1CCN(Cc2cscn2)CC1 | -4.059
56 | Cc1cc(C(=O)NS(C)(=O)=O)ccc1I | 1.042
57 | Cc1ccccc1CN1CC[C@H](c2nnc(-c3cncn3C)o2)C1 | 0.6101
58 | Cc1nc(C)c(C(=O)N2Cc3ccccc3OCC2Cn2ccnc2)s1 (configuration not stated) | 70.21
59 | O=C(c1ncoc1C1CC1)N1CCN(CCOc2ccccc2)CC1 | 94.73
60 | Cc1cccc(C(=O)N2CCCN(CCCSCC#N)CC2)c1 | 95.07
61 | O=C(C1SCCc2sccc21)N1CCCCC1 (configuration not stated) | 1.977
62 | Cn1c2ccccc2c2ncn(CCCN3CCOCC3)c(=O)c21 | 106.3
63 | COc1ccccc1N1CCN(Cc2nc(C)c(C)o2)CC1 | -4.949
64 | CCc1nc(CN2CCOC(Cn3nc(C)cc3C)C2)no1 (configuration not stated) | 85.61
65 | O=C(CN1CCNC1=O)N1CCc2nnc(-c3ccccc3)n2CC1 | -8.724
66 | CN(C)CCO[C@H]1C[C@@H](O)C12CCN(c1ncccc1Cl)CC2 | -1.379

Row | Structure (SMILES) | Percent Effect [%]
67 | CCCc1cc(=O)[nH]c2nnc(SCC(=O)OC)n12 | 10.3
68 | Cc1ccc(C(=O)N2CCSCC2)cc1NC(C)C | -20.08
69 | CC(C)N(C)CC(=O)NC1CCc2nccn2C1 (configuration not stated) | 10.39
70 | CCc1nc(CN(C)C(=O)C2CC(=O)N(c3cccc(O)c3)C2)no1 (configuration not stated) | 15.35
71 | Cc1cc(C)n(CC2CCCN2C(=O)c2cnccn2)n1 (configuration not stated) | 101.9
72 | COc1cc(C(=O)NS(=O)(=O)c2cccc(C#N)c2)cc(Cl)c1OC | 0.151
73 | Cc1ccc(CN2CCC3(CC(=O)N(c4cccc(F)c4)C3)C2)o1.O=C(O)C(F)(F)F (configuration not stated) | 18.19
74 | CCc1c(C)sc2ncnc(N3CCN(C4CCOCC4)CC3)c12 | 8.782
75 | CN(C)c1nc2c(c(NCc3nnc4n3CCCCC4)n1)CCNC2 | 114.9
76 | Cc1csc(C2CCCCN2C(=O)CN(C)Cc2ccccc2)n1 (configuration not stated) | -0.5019
77 | COc1cncc(N2CCN(Cc3ccncc3Cl)CC2)n1 | -15.95
78 | O=C(CN1C(=O)CCC1=O)N1CCC(CSCc2ccco2)CC1 | -7.09
79 | CCC(CO)N(CC=C(C)C)Cc1ccsc1 (configuration not stated) | -1.911
80 | Cc1nnc(N2C[C@H](C(=O)NCc3ccco3)[C@@H]3CCO[C@@H]3C2)s1 | 0.8381
81 | NC(=O)Nc1cc(Br)cnc1OCC(F)(F)F | 3.483
82 | Cc1cncc(C(=O)N2CCC(Cn3cc(-c4ccsc4)nn3)CC2)c1 | -0.4456
83 | Cc1n[nH]cc1CNC1CCN(c2ccccc2)CC1.Cl | -14.69
84 | CCNc1cc2c(nn1)CCN(C(=O)c1cc3ccccc3[nH]c1=O)C2 | -5.583
85 | Cc1ccc(N2Cc3cnn(C)c3C(COCC3CC3)C2)nn1.O=C(O)C(F)(F)F.O=C(O)C(F)(F)F (configuration not stated) | 105.5
86 | CN(Cc1cccnc1)[C@@H]1CN(C(=O)c2ccco2)[C@@H]2CCCO[C@H]12 | 99.41
87 | CCc1c(C)nc2cc(C3CCN(Cc4ccc(F)cc4)C3)nn2c1O (configuration not stated) | 99.62
88 | O=S(=O)(NCC1CCN(c2ccccn2)CC1)c1ccccc1F | -4.881

Row | Structure (SMILES) | Percent Effect [%]
89 | O=C(NCc1cc(=O)n2c(n1)CN(CC1CCOC1)CCC2)C1CC1.O=C(O)C(F)(F)F (configuration not stated) | -7.493
90 | Cc1ccc(F)cc1S(=O)(=O)N(C)CC(N)=O | 2.56
91 | Cc1cnc(N2CCC3(CC2)CC(NC(=O)C(C)C)CO3)nc1 (configuration not stated) | -15.93
92 | COc1ccc(S(=O)(=O)C(F)(F)F)cc1NC(=O)CSC | 25.38
93 | CCc1nc(CN(C)C(=O)NC(C)c2cccc(NC(C)=O)c2)cs1 (configuration not stated) | 4.996
94 | NC(=O)c1ccc(-n2ccnc2-c2cccc(O)c2)cc1N1CCCC1 | -15.85
95 | CC(C)NC(=O)C[C@@H]1CCNC[C@@H]1Cc1cc(-c2ccccn2)on1 | -9.264
96 | O=C(NCc1nc2ccccc2[nH]1)c1cnn2c1OCCC2 | 8.573
97 | CCC1(CO)CCCN(Cc2nccn2Cc2ccccc2)C1 (configuration not stated) | 7.742
98 | CNC(=O)c1c(C)cccc1NCC(=O)Nc1cc(C)nn1C | -2.295
99 | CS(=O)(=O)c1ccccc1C(=O)NCC1Cc2ccccc2O1 (configuration not stated) | -10.07
100 | Cc1nc(CSCCC(=O)NCC(=O)NC(C)C)cs1 | 3.002
101 | COc1cc(OC)c(CNC(=O)NCC(=O)N(C)C)c(OC)c1 | -14.89
102 | CCOc1ccc(-c2cc(=O)n3c(n2)CCCCC3)cc1 | 126.5
103 | O=C(c1ccncc1)N1CCc2c(COCC3CC3)cncc2C1 | -2.638
104 | CNc1cc2c(nn1)CCN(C(=O)c1ccoc1)C2 | 3.239
105 | CCOCc1nc(-c2ccc(F)cc2Cl)n(C)n1 | 104.7
106 | O=C1NCCN1C1CCCN(Cc2coc(-c3cccs3)n2)C1 (configuration not stated) | 113.2
107 | CCN(CC)c1ccc(NC(=O)NCC2CCOC2)cn1 (configuration not stated) | 10.55
